Outcome and AC50 data for 22 compounds are collected here from PubChem BioAssay (EPA / NIEHS).

Some compounds were tested as several samples or in several runs, with calls that do not always agree. Active and inactive are the calls of the source. How the source made its calls: active means hit-call score of the fitted dose curve at least 0.9, where 1 is the maximum; inactive means score below 0.9.

Experiment [1] is described as follows: BSK_3C_SRB: Viability Assessment in the BioMAP Diversity Plus: 3C Assay (AID 2283023).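 Further: fitted both ways against DMSO so a hit may be signal rise or drop.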 The note with it: primary human endothelial cells (HUVEC). Put shortly:
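Absorbance at 560 nm of sulforhodamine B-stained (0.1%) total protein served as a cytotoxicity readout in human umbilical vein endothelial cells, 24 h after chemical treatment. Signal was fitted bidirectionally relative to DMSO.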

Read-out in experiment [2]: Matrix Metallopeptidase 1 (MMP1), MMP1 (gene 4312)
The experiment can be described thus: BSK_BE3C_MMP1: BioMAP Diversity Plus: BE3C Assay for Matrix Metallopeptidase 1 (MMP1) Biomarker Activity (AID 2283024). The note with it: primary human bronchial epithelial cells; actives raise or lower the signal. A digest of the protocol: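 ELISA measurement of MMP-1 after 24 h compound exposure of primary human bronchial epithelial cells. Changes in either direction fitted relative to DMSO; parallel SRB staining checked overt cytotoxicity.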

Read-out in experiment [3]: Pselectin, SELP (gene 6403)
Description: BSK_4H_Pselectin: BioMAP Diversity Plus: 4H Assay for Pselectin Biomarker Activity (AID 2283026). Conditions: primary human endothelial cells (HUVEC); actives raise or lower the signal. A digest of the protocol:
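ELISA of surface P-selectin on HUVEC, 24 h after dosing, with parallel SRB staining (0.1% after 10% TCA fixation, 560 nm) for overt cytotoxicity. Activity fitted in both directions relative to DMSO.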

Experiment [4] can be described thus: BSK_4H_SRB: Viability Assessment in the BioMAP Diversity Plus: 4H Assay (AID 2283027).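 Further: cells exposed to compound for 24 h before staining.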 The note with it: primary human endothelial cells (HUVEC). Put shortly: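 Cytotoxicity read-out in primary human endothelial cells: after 24 h compound exposure, cells were TCA-fixed (10%), stained with 0.1% SRB and absorbance taken at 560 nm. Values fitted in both directions relative to DMSO.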

Experiment [5] is described as follows: BSK_BE3C_SRB: Viability Assessment in the BioMAP Diversity Plus: BE3C Assay (AID 2283028). Conditions: primary human bronchial epithelial cells. A digest of the protocol: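 Cells (human bronchial epithelial, primary) are treated with chemicals, and after 24 h the parallel cultures are fixed in 10% TCA. These are then stained with 0.1% SRB and read at 560 nm. Gain or loss of signal is fitted relative to DMSO.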

Read-out in experiment [6]: Thrombomodulin, THBD (gene 7056)
Description: BSK_3C_Thrombomodulin: BioMAP Diversity Plus: 3C Assay for Thrombomodulin Biomarker Activity (AID 2283029). Conditions: primary human endothelial cells (HUVEC); actives raise or lower the signal. A digest of the protocol: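 ELISA measurement of thrombomodulin on HUVEC surface 24 h after chemical dosing; activity fitted in both directions relative to DMSO vehicle.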

Read-out in experiment [7]: Vascular endothelial growth factor receptor 2 (Homo sapiens) (UniProt P35968)
Description: BSK_4H_VEGFRII: BioMAP Diversity Plus: 4H Assay for Vascular endothelial growth factor receptor 2 (VEGFR2) Biomarker Activity (AID 2283031). The note with it: primary human endothelial cells (HUVEC); actives raise or lower the signal. Put shortly: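 ELISA read-out of VEGFRII in primary human umbilical vein endothelium, taken 24 h after chemical treatment. Responses are expressed relative to DMSO, with bidirectional fitting.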

Read-out in experiment [8]: Human Leukocyte Antigen - DR isotype (HLADR), HLA-DRA (gene 3122)
The experiment can be described thus: BSK_BE3C_HLADR: BioMAP Diversity Plus: BE3C Assay for Human Leukocyte Antigen - DR isotype (HLADR) Biomarker Activity (AID 2283032). Conditions: primary human bronchial epithelial cells; actives raise or lower the signal. A digest of the protocol: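 Cell-surface HLA-DR ELISA readout at 24 h after dosing in the BE3C primary human lung bronchial epithelial system; gain or loss of signal against DMSO, with parallel sulforhodamine B staining of total protein for overt cytotoxicity.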

Experiment [9] in a line: BSK_3C_Vis: BioMAP Diversity Plus: 3C Assay for Morphology Visualization (AID 2283025).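 Further: fitted both ways so gain or loss versus DMSO counts.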 The note with it: primary human endothelial cells (HUVEC). Put shortly:
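Light-microscopy visualization of HUVEC cultures at 24 h post-treatment, with DMSO as baseline for bidirectional fitting.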

Read-out in experiment [10]: Urokinase-type plasminogen activator receptor (uPAR), PLAUR (gene 5329)
Description: BSK_4H_uPAR: BioMAP Diversity Plus: 4H Assay for Urokinase-type plasminogen activator receptor (uPAR) Biomarker Activity (AID 2283030). The note with it: primary human endothelial cells (HUVEC); actives raise or lower the signal. Put shortly: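 Cell-surface uPAR ELISA signal, measured 24 h after dosing human umbilical vein endothelial cells, was analyzed with bidirectional fitting relative to DMSO. Parallel SRB staining of total protein tracked overt cytotoxicity.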

As to `OC(O)(C(F)C(O)(O)C(F)(F)F)C(F)(F)F`, the result in [1], in experiment [2], in [3], in experiment [4], in experiment [5] and in experiment [6] was inactive. In addition, the result in experiment [7] and in experiment [8] was inactive.
As for `O=S1(=O)CCCO1`, the outcome in experiment [1], in [2], in experiment [9], in experiment [3], in [4] and in experiment [5] was inactive. Besides, the result in experiment [6], in experiment [7] and in [8] was inactive.
For the compound `CCn1nc(C)c2c1C(=O)NCC(c1ccc(O)cc1)=N2`, the result in [1], in [2], in [9], in experiment [3], in [4] and in [5] was inactive. Further, the result in [6], in [7] and in experiment [8] was inactive.
With `CC[C@H](C)C(=O)O[C@H]1C[C@H](O)C=C2C=C[C@H](C)[C@H](CC[C@@H](O)C[C@@H](O)CC(=O)O)[C@H]21`, the result in experiment [1], in experiment [2], in experiment [9], in experiment [3], in experiment [4] and in [5] was inactive. Further, the result in experiment [6], in experiment [7] and in [8] was inactive.
Consider `NC(N)=O`, for which the result in [1], in [2], in experiment [9], in [3], in [4] and in [5] was inactive. For the same compound, the outcome in experiment [6], in experiment [7] and in experiment [8] was inactive.
For `O=C(Cl)C(F)(F)C(F)(F)C(F)(F)C(=O)Cl`, the result in experiment [1], in experiment [2], in experiment [3], in experiment [4], in experiment [5] and in experiment [6] was inactive. Besides, the result in experiment [10], in [7] and in [8] was inactive.
Take `Cn1c(=O)c2[nH]cnc2n(C)c1=O`: the outcome in experiment [1], in [2], in [9], in experiment [3], in [4] and in experiment [5] was inactive. For the same compound, the outcome in experiment [6], in experiment [7] and in [8] was inactive.
By AC50 is commonly meant the midpoint of the concentration-response curve, whichever way the signal moves. Consider `NCC(F)(F)C(F)(F)C(F)(F)C(F)(F)F`, for which the outcome in experiment [1], in experiment [2], in [3], in experiment [4], in experiment [5] and in experiment [6] was inactive. In addition, the outcome in experiment [7] and in experiment [8] was inactive. Moreover, in experiment [6], the AC50 is 5950 nM (active).
Take `OCCC(F)(F)C(F)(F)C(F)(F)C(F)(F)F`: the result in experiment [1], in experiment [2], in experiment [3], in [4], in [5] and in experiment [6] was inactive. The result in experiment [7] and in experiment [8] was inactive.
As for `c1ccc2cc3ccccc3cc2c1`, the result in experiment [1], in [2], in [9], in [3], in [4] and in [5] was inactive. For the same compound, the result in experiment [6], in [7] and in [8] was inactive.
On to `Cc1nc(-c2ccccn2)ncc1C(=O)Nn1cc(C)c2cc(F)ccc21`, for which the AC50 in experiment [1] was 20000 nM (active). The outcome in experiment [2], in experiment [9], in experiment [3], in [4], in experiment [5] and in experiment [6] was inactive. Further, the outcome in experiment [7] and in experiment [8] was inactive.
Take `CC(C)c1nnc2ccc(-c3ocnc3-c3cc(F)ccc3F)cn12`: the AC50 in [1] is 610 nM (active); in experiment [2] it was 1050 nM (active); in experiment [6], 451 nM (active). Besides, the result in [9], in [3], in experiment [4], in [5], in experiment [7] and in experiment [8] was inactive.
Consider `OC(CCl)CCl`, for which the outcome in [1], in experiment [2], in experiment [9], in experiment [3], in experiment [4] and in experiment [5] was inactive. In addition, the outcome in experiment [6], in experiment [7] and in [8] was inactive.
`Cc1ncc([C@@H](CCCCCCc2ccc3c(n2)NCCC3)CC(=O)O)cn1`: the outcome in experiment [1], in experiment [2], in experiment [9], in experiment [3], in experiment [4] and in [5] was inactive. In addition, the result in experiment [6], in experiment [7] and in experiment [8] was inactive.
Turning to `CCCC(CCC)C(=O)O`, the result in experiment [1], in experiment [2], in experiment [9], in [3], in [4] and in experiment [5] was inactive. The outcome in experiment [6], in [7] and in experiment [8] was inactive.
As for `FC(F)(F)C(F)(F)C(F)(F)C(F)(F)C(F)(F)C(F)(F)I`, the outcome in experiment [1], in [2], in experiment [3], in [4], in experiment [5] and in experiment [6] was inactive. For the same compound, the outcome in experiment [7] and in [8] was inactive.
Consider `OC[C@H]1O[C@@](CO)(O[C@H]2O[C@H](CO)[C@@H](O)[C@H](O)[C@H]2O)[C@@H](O)[C@@H]1O`, for which the result in experiment [1], in experiment [2], in [9], in [3], in experiment [4] and in experiment [5] was inactive. Further, the outcome in experiment [6], in experiment [7] and in experiment [8] was inactive.
For the compound `NC(=O)N(O)[C@@H]1COc2cc(OCc3ccccc3)ccc21`, the outcome in experiment [1], in experiment [2], in experiment [9], in experiment [3], in experiment [4] and in experiment [5] was inactive. Besides, the result in experiment [6], in experiment [7] and in experiment [8] was inactive.
Turning to `O=S(=O)(O)c1ccc(N=Nc2c(O)ccc3cc(S(=O)(=O)O)ccc23)cc1`, the result in [1], in experiment [2], in experiment [9], in experiment [3], in experiment [4] and in experiment [5] was inactive. For the same compound, the result in experiment [6], in [7] and in [8] was inactive.
Regarding `FC(F)=C(F)C(F)(F)C(F)(F)C(F)(F)C(F)(F)C(F)(F)C(F)(F)F`, the result in [1], in [2], in experiment [3], in experiment [4], in experiment [5] and in [6] was inactive. Moreover, the result in experiment [7] and in [8] was inactive.
Take `C[Si](C)(C)C(F)(F)C(F)(F)C(F)(F)F`: the result in [1], in experiment [2], in experiment [3], in experiment [4], in experiment [5] and in experiment [6] was inactive. Moreover, the result in experiment [10], in [7] and in [8] was inactive.
Consider `FC(F)(F)COC(OCC(F)(F)F)OCC(F)(F)F`, for which the outcome in [1], in [2], in experiment [3], in experiment [4], in [5] and in experiment [6] was inactive. Also, the outcome in experiment [10], in [7] and in [8] was inactive.
